The values below come from PubChem BioAssay (EPA / NIEHS).

SMILES strings stand for the structures. The source made the active and inactive calls. Rule for the calls: active = hit-call score of the fitted dose curve at least 0.9, where 1 is the maximum; inactive = score below 0.9.

By AC50 is commonly meant the concentration giving half of the maximal activity seen.

For test [1], the target named is Transcription factor E2F1 (Homo sapiens) (UniProt Q01094). In words: ATG_E2F_CIS: Attagene CIS-FACTORIAL HepG2 Assay for human E2F Transcription Factor 1 (AID 2282935). The conditions noted are these: HepG2 Attagene cis-reporter, E2F reporter RNA transcripts; actives raise or lower the signal. The gist of the method: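 Transient MRTU transfection of HepG2; 24 h compound exposure; RNA → oligo(dT) RT → PCR → FAM label → HpaI cut → CE fluorescence. Gain/loss of signal fit against DMSO.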
Sequence of Transcription factor E2F1 (Homo sapiens) (Q01094 whole entry, looked up): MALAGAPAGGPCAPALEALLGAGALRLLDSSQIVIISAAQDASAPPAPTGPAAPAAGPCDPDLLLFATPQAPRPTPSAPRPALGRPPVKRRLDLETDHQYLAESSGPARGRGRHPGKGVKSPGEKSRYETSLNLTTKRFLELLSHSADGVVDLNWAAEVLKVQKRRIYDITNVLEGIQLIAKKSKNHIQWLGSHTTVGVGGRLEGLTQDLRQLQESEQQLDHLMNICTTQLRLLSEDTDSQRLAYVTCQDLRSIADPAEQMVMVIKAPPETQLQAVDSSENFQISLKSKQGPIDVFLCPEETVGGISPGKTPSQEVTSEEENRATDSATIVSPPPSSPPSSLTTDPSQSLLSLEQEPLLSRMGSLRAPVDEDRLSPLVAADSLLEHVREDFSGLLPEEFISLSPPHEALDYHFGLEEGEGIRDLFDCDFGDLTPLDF

Test [2] in a line: ATG_E_Box_CIS: Attagene CIS-FACTORIAL HepG2 Assay for human Enhancer Box (E-box) (AID 2282936). The conditions noted are these: HepG2 E-box cis-reporter transcription, actives raise or lower the signal. The gist of the method:
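Transiently transfected HepG2, endogenous TF-driven reporters, 24 h dosing. Readout: RT-PCR plus capillary electrophoresis of fluorescent reporter fragments. Gain or loss of signal fitted bidirectionally against DMSO baseline.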

Test [3] in a line: ATG_M_61_CIS: Attagene CIS-FACTORIAL HepG2 Assay for M61 Transcription Factor (Internal Marker) (AID 2282937). To be noted: HepG2 Attagene CIS-FACTORIAL M61 internal marker reporter; actives raise or lower the signal. Put shortly:
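Transfect HepG2 with MRTUs; dose 24 h; isolate RNA; reverse-transcribe with DNase I treatment; PCR-amplify, FAM-label and cut with HpaI for 2 h at 37 C; resolve by CE. Bidirectional fitting against DMSO.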

A short description of test [4]: ATG_M_19_CIS: Attagene CIS-FACTORIAL HepG2 Assay for M19 Transcription Factor (Internal Marker) (AID 2282939). The conditions noted are these: HepG2 Attagene CIS-FACTORIAL M19 internal marker reporter; actives raise or lower the signal. Put shortly:
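Following a 24 h exposure, RNA from transfected HepG2 cells was reverse-transcribed, PCR-amplified with reporter-specific primers, end-labelled with 6-FAM and HpaI-digested before capillary separation. Values represent gain or loss versus DMSO.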

Test [5] can be described thus: ATG_ERE_CIS: Attagene CIS-FACTORIAL HepG2 Assay for Estrogen Response Element (ERE) (AID 2282940). To be noted: HepG2 ERE cis-reporter, Attagene RNA transcript; actives raise or lower the signal. The gist of the method: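 HepG2, transient cis-reporter units, 24 h exposure. RNA isolated, oligo(dT) RT, reporter-specific PCR, FAM extension, HpaI cut, CE detection. Gain/loss-of-signal vs DMSO.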

Test [6] in a line: ATG_Ets_CIS: Attagene CIS-FACTORIAL HepG2 Assay for human Erythroblast Transformation Specific (ETS) (AID 2282941). The conditions noted are these: HepG2 ETS cis-reporter transcription, actives raise or lower the signal. Put shortly: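 Endogenous transcription factor activity read as reporter mRNA via RT-PCR and capillary electrophoresis, with gain or loss fitted bidirectionally against DMSO. Human HepG2 liver cells, transiently transfected CIS reporter constructs, 24 h exposure.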

Test [7] concerns the target Hepatocyte nuclear factor 3-beta (Homo sapiens) (UniProt Q9Y261). Kind of test: ATG_FoxA2_CIS: Attagene CIS-FACTORIAL HepG2 Assay for human Forkhead box A2 (FOXA2) (AID 2282942). The conditions noted are these: HepG2 cis-reporter transcription factor activity, 24 h; actives raise or lower the signal. Put shortly: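 24 h dosing of HepG2 bearing cis-reporter constructs; mRNA readout by RT-PCR/CE fluorescence; bidirectional fit, DMSO baseline.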

Test [8] is described as follows: ATG_FoxO_CIS: Attagene CIS-FACTORIAL HepG2 Assay for human Forkhead box O (FoxO) (AID 2282943). To be noted: HepG2 Attagene cis-reporter, FoxO element, mRNA; actives raise or lower the signal. Put shortly:
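Transfected HepG2 reporter cells exposed to test chemical for 24 h; reporter RNA measured by reverse transcription, PCR and fluorescent capillary electrophoresis; curves fitted for increases and decreases against DMSO.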

A short description of test [9]: ATG_GATA_CIS: Attagene CIS-FACTORIAL HepG2 Assay for human GATA Binding Protein (AID 2282944). The conditions noted are these: HepG2 GATA cis-element reporter, Attagene multiplex mRNA; actives raise or lower the signal. Put shortly:
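DMSO serves as negative control and baseline for bidirectional fitting of reporter mRNA changes. HepG2 cells bearing transiently transfected cis-promoter reporters were exposed 24 h; transcripts detected via RT-PCR and capillary electrophoresis.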

Test [10] is described as follows: ATG_GLI_CIS: Attagene CIS-FACTORIAL HepG2 Assay for human Zinc Finger Protein GLI1 (AID 2282945). The conditions noted are these: HepG2, Attagene cis-factorial reporter mRNA, GLI element; actives raise or lower the signal. Put shortly:
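Transiently transfected HepG2 cells report endogenous transcription factor activity via cis-element-driven reporter units. After 24 h compound exposure, reporter mRNA was measured by RT-PCR with capillary electrophoresis; bidirectional fitting against DMSO baseline.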

In test [11] the target is Bile acid receptor (Homo sapiens) (UniProt Q96RI1). In words: ATG_IR1_CIS: Attagene CIS-FACTORIAL HepG2 Assay for human Nuclear Receptor Subfamily 1 Group H Member 4 (NR1H4), IR1 submotif (AID 2282946). To be noted: IR1 reporter transcription, actives raise or lower the signal. The gist of the method:
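Fluorescence of capillary-separated, HpaI-digested RT-PCR reporter products gave IR1-element mRNA induction in HepG2 cells 24 h after dosing. Endogenous transcription factors drove the cis-regulated reporters; activity was fitted bidirectionally against DMSO.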

The nature of test [12]: ATG_ISRE_CIS: Attagene CIS-FACTORIAL HepG2 Assay for human Interferon Regulatory Factor 1 (IRF1) binding to an Interferon-Stimulated Response Element (ISRE) (AID 2282948). To be noted: HepG2 ISRE cis-reporter (Attagene), mRNA transcription readout; actives raise or lower the signal. The gist of the method: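 Endogenous transcription factor activity read as reporter transcript abundance via RT-PCR and capillary electrophoresis. HepG2 cells transiently transfected, 24 h chemical exposure. Gain or loss fitted against DMSO baseline.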

A short description of test [13]: ATG_M_32_CIS: Attagene CIS-FACTORIAL HepG2 Assay for M32 Transcription Factor (Internal Marker) (AID 2282949).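 Note: background control marker of the multiplexed CIS panel rather than a real target.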 To be noted: HepG2 Attagene cis-factorial M32 reporter, mRNA; actives raise or lower the signal. The gist of the method:
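Transient MRTU transfection of HepG2; 24 h compound treatment; TriZol RNA, oligo(dT) RT, reporter PCR, 6-FAM primer extension, HpaI cut, CE. Gain/loss of signal vs DMSO.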

The nature of test [14]: ATG_M_06_CIS: Attagene CIS-FACTORIAL HepG2 Assay for M06 Transcription Factor (Internal Marker) (AID 2282950). To be noted: HepG2 Attagene CIS-FACTORIAL M06 internal marker reporter; actives raise or lower the signal. Put shortly:
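Fluorescence-labelled RT-PCR products from cis-promoter reporter units, cut with HpaI and resolved by capillary electrophoresis, give the signal. Cells are human HepG2, dosed for 24 h. Serves as background control, fitted relative to DMSO.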

Test [15] addresses Hepatocyte nuclear factor 6 (Homo sapiens) (UniProt Q9UBC0). Kind of test: ATG_HNF6_CIS: Attagene CIS-FACTORIAL HepG2 Assay for human Hepatocyte Nuclear Factor 6 (HNF6) (AID 2282952). The conditions noted are these: HepG2 Attagene cis-factorial HNF6 reporter transcription; actives raise or lower the signal. Put shortly:
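Twenty-four-hour chemical treatment of reporter-transfected HepG2 cells precedes RNA isolation, DNase-treated reverse transcription and PCR of reporter sequences. Labelled fragments are sized by capillary electrophoresis and fitted bidirectionally versus DMSO.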

Test [16] concerns the target Heat shock factor protein 1 (Homo sapiens) (UniProt Q00613). In words: ATG_HSE_CIS: Attagene CIS-FACTORIAL HepG2 Assay for human Heat Shock Transcription Factor 1 (HSE) (AID 2282953). The conditions noted are these: HepG2 HSE cis-reporter, Attagene RNA transcription; actives raise or lower the signal. Put shortly:
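After a 24 h incubation with test chemical, transfected HepG2 cells were harvested for RNA; reporter transcripts were measured by RT-PCR and capillary electrophoresis. Values reflect gain or loss of signal relative to DMSO.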

Test [17] can be described thus: ATG_MRE_CIS: Attagene CIS-FACTORIAL HepG2 Assay for human Metal Responsive Element (MRE) (AID 2282954). The conditions noted are these: HepG2 MRE cis-reporter transcription, Attagene multiplex; actives raise or lower the signal. Put shortly:
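RT-PCR/capillary electrophoresis readout of reporter mRNA, 24 h post-dosing, in HepG2 cells transfected with multiplexed cis-regulated reporter constructs. Gain or loss of signal fitted bidirectionally against DMSO baseline.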

A short description of test [18]: ATG_GRE_CIS: Attagene CIS-FACTORIAL HepG2 Assay for human Glucocorticoid Response Elements (GRE) (AID 2282947). To be noted: HepG2 GRE cis-reporter, Attagene multiplex mRNA; actives raise or lower the signal. The gist of the method:
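Read-out: fluorescent reporter-transcript fragments separated by capillary electrophoresis after RT-PCR. Transiently transfected HepG2 cells carrying cis-element-driven reporter units were dosed for 24 h; gain or loss of signal fitted against DMSO control.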

In test [19] the target is Hypoxia-inducible factor 1-alpha (Homo sapiens) (UniProt Q16665). Kind of test: ATG_HIF1a_CIS: Attagene CIS-FACTORIAL HepG2 Assay for human Hypoxia Inducible Factor 1 (HIF1A) (AID 2282951). To be noted: HepG2 Attagene cis-factorial HIF1a reporter transcription; actives raise or lower the signal. Put shortly: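 After 24 h chemical exposure of reporter-transfected HepG2 cells, reporter cDNA was PCR-amplified, labelled by 6-FAM primer extension (2 min 95 C, 20 s 68 C, 10 min 72 C), HpaI-cut (2 h, 37 C) and analysed by CE.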
Sequence of Hypoxia-inducible factor 1-alpha (Homo sapiens) (Q16665 whole entry, looked up): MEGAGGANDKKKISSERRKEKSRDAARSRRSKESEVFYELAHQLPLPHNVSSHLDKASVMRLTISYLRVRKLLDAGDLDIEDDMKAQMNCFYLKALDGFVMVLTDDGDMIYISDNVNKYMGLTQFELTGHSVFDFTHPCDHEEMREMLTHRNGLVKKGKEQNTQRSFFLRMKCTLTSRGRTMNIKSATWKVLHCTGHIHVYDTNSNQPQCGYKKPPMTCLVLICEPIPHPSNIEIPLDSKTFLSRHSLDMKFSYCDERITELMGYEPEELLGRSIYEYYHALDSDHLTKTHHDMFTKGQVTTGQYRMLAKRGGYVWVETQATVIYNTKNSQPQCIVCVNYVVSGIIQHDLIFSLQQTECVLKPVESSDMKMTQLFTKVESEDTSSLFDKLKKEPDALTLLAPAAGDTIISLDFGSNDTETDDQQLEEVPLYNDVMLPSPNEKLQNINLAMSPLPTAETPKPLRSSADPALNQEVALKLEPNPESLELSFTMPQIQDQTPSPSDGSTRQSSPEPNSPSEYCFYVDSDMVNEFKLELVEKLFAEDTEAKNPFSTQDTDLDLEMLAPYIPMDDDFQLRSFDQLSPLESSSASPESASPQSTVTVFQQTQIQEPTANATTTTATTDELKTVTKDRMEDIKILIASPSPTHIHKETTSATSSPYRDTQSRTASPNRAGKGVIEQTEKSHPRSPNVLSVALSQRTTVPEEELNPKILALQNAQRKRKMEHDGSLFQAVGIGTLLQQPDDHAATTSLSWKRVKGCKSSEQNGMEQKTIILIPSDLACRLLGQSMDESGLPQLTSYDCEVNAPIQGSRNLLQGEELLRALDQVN

The nature of test [20]: ATG_EGR_CIS: Attagene CIS-FACTORIAL HepG2 Assay for human Early Growth Response 1 (EGR1) (AID 2282938). To be noted: HepG2 Attagene CIS-FACTORIAL EGR reporter mRNA; actives raise or lower the signal. Put shortly:
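After a 24 h treatment of transiently transfected HepG2 cells, total RNA was reverse-transcribed and reporter sequences PCR-amplified, labelled and run on capillary electrophoresis. Reporters sit under cis-regulatory promoters sensing endogenous factors.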

Sequence of Heat shock factor protein 1 (Homo sapiens) (Q00613 whole entry, looked up): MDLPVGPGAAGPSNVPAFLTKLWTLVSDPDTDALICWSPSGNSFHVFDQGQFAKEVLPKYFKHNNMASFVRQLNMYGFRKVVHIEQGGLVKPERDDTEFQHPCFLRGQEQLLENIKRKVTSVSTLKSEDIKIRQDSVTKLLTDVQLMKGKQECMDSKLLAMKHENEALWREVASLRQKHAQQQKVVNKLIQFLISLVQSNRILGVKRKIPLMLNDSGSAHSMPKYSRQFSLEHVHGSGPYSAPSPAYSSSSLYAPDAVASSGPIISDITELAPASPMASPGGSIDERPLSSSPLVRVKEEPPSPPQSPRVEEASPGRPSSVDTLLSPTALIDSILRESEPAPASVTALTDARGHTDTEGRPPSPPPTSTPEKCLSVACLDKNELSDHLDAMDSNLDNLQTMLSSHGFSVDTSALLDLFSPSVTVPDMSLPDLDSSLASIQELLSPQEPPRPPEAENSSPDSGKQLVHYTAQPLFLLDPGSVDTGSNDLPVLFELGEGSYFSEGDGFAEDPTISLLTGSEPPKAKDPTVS
Sequence of Hepatocyte nuclear factor 6 (Homo sapiens) (Q9UBC0 whole entry, looked up, the tested form may be a part): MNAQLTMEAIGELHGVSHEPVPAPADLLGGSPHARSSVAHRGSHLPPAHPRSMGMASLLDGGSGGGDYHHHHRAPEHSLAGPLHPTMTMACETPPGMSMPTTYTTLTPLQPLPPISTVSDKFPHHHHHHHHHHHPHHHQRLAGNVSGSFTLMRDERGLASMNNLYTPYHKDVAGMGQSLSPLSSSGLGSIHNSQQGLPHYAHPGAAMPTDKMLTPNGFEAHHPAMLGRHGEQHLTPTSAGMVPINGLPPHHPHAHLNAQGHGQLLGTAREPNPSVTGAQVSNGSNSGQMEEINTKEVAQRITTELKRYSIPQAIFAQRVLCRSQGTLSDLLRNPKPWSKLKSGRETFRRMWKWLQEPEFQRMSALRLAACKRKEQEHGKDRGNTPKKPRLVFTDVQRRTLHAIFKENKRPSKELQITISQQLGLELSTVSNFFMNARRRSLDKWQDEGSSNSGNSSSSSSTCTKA
Sequence of Hepatocyte nuclear factor 3-beta (Homo sapiens) (Q9Y261 whole entry, looked up): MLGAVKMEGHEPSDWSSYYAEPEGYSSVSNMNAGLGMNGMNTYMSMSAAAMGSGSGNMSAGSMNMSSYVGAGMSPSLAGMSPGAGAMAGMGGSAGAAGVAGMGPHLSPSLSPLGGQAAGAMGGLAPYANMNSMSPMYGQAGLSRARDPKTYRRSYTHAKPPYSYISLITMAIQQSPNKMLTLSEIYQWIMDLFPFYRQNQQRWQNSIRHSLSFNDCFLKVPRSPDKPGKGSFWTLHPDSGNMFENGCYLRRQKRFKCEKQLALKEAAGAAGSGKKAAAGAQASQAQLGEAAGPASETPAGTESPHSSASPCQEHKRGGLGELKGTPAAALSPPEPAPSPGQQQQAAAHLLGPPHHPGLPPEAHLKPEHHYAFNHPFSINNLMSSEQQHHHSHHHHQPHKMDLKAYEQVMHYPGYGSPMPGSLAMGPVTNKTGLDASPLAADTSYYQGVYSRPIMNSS
Sequence of Bile acid receptor (Homo sapiens) (Q96RI1 whole entry, looked up): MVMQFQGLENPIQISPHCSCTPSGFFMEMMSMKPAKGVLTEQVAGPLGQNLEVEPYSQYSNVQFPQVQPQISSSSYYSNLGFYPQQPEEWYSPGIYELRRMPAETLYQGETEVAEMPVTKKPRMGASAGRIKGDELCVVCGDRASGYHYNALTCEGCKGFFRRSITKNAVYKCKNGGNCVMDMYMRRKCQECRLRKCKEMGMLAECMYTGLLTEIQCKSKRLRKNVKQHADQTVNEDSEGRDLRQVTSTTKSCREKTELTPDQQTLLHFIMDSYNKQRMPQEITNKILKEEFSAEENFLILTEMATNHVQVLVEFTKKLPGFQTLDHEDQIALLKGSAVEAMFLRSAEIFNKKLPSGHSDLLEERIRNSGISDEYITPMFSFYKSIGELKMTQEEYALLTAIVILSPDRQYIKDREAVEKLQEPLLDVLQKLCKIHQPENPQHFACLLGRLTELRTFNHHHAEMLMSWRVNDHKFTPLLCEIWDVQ

Turning to `Cc1ccc(C)c(OCCCC(C)(C)C(=O)O)c1`, the compound was called inactive in test [1], in [2], in test [3], in test [4], in test [6] and in test [7]. The result in test [8], in test [9], in test [10], in test [11], in [12] and in test [13] was inactive. The call in [14], in test [15], in test [16] and in test [17] was inactive. Besides, in test [5], the concentration at half-maximal activity (AC50) is 75.2 µM (active).

Consider `COC(=O)CC(C)CCC=C(C)C` (centres undefined), for which the compound was classed as inactive in [1], in test [2], in [3], in [4], in test [5] and in [6]. The result in test [7], in test [8], in [9], in test [10], in test [11] and in test [18] was inactive. Moreover, the outcome in test [12], in test [13], in test [14], in [19], in test [15] and in test [17] was inactive.

With `Cc1ccccc1CCO`, the outcome in [1], in [2], in [3], in [4], in test [5] and in [6] was inactive. Moreover, the result in test [7], in [9], in test [10], in [11], in test [12] and in [13] was inactive. Also, the compound was classed as inactive in test [14], in [19], in test [15], in test [16] and in test [17].

For `CC(=O)CCC1=C(C)CCCC1(C)C`, the outcome in [1], in test [2], in test [3], in test [20], in [6] and in test [7] was inactive. Besides, the compound was called inactive in test [8], in [9], in test [10], in test [18], in test [12] and in [13]. The outcome in test [14], in [15], in [16] and in test [17] was inactive. Also, in test [5], the AC50 was 29.8 µM (active).
